Assay outcomes deposited in PubChem BioAssay by Center for Chemical Genomics, University of Michigan.
The full list was thinned out, with hits kept by preference.
Dicer inh: blocks human Dicer maturation of pre-miR-21 | 47,000 compounds, 6% hits | cat-ELCCA pre-miR-21 Dicer processing, chemiluminescence; hits give high values | z-score at 25 µM | AID 1347074 | Q9UPY3; in the data active = z-score above about 3, passing the limit was not always enough;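 also: higher signal means more uncleaved substrate so more Dicer inhibition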
Target sequence (Q9UPY3 whole entry, looked up): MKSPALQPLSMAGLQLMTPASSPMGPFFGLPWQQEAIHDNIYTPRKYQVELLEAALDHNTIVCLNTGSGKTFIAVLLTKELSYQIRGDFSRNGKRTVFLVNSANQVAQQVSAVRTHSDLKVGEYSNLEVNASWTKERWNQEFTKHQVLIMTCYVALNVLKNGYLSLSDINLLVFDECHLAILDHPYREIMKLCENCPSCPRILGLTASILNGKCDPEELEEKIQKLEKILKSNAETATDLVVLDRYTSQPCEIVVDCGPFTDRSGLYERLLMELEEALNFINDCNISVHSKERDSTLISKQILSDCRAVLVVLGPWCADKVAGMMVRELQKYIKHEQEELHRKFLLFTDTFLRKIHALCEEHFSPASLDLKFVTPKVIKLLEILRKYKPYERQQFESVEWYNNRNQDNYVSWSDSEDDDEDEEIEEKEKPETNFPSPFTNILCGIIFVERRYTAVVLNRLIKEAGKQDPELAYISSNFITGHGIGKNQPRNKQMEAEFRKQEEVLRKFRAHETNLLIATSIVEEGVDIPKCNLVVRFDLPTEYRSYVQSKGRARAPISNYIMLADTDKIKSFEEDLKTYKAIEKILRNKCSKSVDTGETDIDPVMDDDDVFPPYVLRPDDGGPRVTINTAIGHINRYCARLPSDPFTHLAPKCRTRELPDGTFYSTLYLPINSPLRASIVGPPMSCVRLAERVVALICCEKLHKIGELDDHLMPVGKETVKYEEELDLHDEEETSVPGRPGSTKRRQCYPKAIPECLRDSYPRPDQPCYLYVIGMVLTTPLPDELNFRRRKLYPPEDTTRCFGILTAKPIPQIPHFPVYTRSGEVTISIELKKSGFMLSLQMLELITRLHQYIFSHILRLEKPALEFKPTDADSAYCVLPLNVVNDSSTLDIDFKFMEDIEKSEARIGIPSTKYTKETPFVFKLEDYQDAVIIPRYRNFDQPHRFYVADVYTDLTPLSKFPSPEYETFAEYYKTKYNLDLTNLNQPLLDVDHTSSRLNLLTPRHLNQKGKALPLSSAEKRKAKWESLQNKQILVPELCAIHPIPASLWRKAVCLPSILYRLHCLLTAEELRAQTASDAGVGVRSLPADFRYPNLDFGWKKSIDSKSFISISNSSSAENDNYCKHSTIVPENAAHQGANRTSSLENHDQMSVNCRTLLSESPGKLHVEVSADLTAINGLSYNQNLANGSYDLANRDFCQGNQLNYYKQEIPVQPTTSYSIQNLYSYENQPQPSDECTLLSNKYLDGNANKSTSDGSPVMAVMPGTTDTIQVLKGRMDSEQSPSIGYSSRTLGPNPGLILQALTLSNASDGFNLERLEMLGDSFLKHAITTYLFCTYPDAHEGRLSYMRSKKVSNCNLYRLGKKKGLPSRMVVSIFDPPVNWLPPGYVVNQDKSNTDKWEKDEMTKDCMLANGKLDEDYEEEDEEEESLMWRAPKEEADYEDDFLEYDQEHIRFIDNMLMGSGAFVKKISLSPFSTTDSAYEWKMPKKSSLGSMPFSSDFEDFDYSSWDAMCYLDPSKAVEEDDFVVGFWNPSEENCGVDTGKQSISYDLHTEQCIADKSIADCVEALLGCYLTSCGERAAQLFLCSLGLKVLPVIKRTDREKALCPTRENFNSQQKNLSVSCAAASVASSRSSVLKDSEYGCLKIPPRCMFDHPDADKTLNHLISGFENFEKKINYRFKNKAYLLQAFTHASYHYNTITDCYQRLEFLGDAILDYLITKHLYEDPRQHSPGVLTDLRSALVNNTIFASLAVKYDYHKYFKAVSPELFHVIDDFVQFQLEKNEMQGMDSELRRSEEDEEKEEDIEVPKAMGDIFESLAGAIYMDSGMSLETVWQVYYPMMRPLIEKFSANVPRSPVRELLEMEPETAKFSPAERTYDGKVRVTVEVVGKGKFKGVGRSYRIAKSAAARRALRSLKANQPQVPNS
Each line names hits and unclear results; the compound was inactive in the other large screens.

CC1CCc2c(sc3[nH]c(=S)n(-c4ccccc4)c(=O)c23)C1 (stereo unspecified)	none
COc1ccccc1NC(=O)Nc1ccccc1OC	none
CCOC(CN(c1ccc(F)cc1)S(=O)(=O)c1ccc(F)cc1F)OCC	none
CC(C)Oc1cc(O)c2c(=O)c(-c3ccc(O)cc3)coc2c1	none
O=C1CC(c2ccccc2)CC2=C1C(c1ccco1)n1ncnc1N2 (stereo unspecified)	Dicer inh 3.9
Cn1c(SCc2ccccc2)nnc1-c1csc(Cc2ccsc2)n1	none
CCOC(=O)c1cnn(-c2ccc(Cc3ccc(-n4ncc(C(=O)OCC)c4C)cc3)cc2)c1C	none
CCOC(=O)c1cnn(-c2ccccc2)c1NC(=O)Nc1ccccc1	Dicer inh 4.1
CSCC(CSC)OC(=O)Nc1ccc(Cl)cc1	none
CCCn1c(NCc2nc3ccccc3n2C)nc2ccccc21	none
O=c1c(-c2ccc(O)cc2)coc2cc(O)cc(O)c12	none
CCOC(=O)c1nnn(Cc2ccccc2)c1N	none
COc1ccc(C2c3c(oc4ccccc4c3=O)C(=O)N2c2ccccn2)cc1OC (stereo unspecified)	none
COc1ccc(C2Oc3ccc(Cl)cc3C=C2[N+](=O)[O-])cc1 (stereo unspecified)	none
COc1ccc(N=Nc2c(O)c(O)cc3ccccc23)cc1	none
CN(C)c1ccc(C2C(C#N)=C(N)Oc3c2sc2ccccc32)cc1 (stereo unspecified)	Dicer inh 6
CCOCCOC(=O)C1=C(C)NC2=C(C(=O)CCC2)C1c1cc(Br)c(O)c(OC)c1 (stereo unspecified)	none
C=CCc1cccc(CNc2nc3ccccc3n2CC)c1O	Dicer inh 6.9
CCOc1ccccc1CNc1nc2ccccc2n1CCN(CC)CC	Dicer inh 5.3
CC(C)(C)C(=O)Cn1nnc(N2CCCC2)n1	none
O=C(C1=C(O)C(=O)N(CCCn2ccnc2)C1c1cccnc1)c1cc2ccccc2o1 (stereo unspecified)	none
Nc1ccc2nc(-c3cccnc3)[nH]c2c1	none
COc1ccc2ncc(-c3ccc(Cl)c(C)c3)nc2c1	none
Cc1[nH]c2c(C)cccc2c(=O)c1CN(C)Cc1ccccc1	none
CCCc1cc(=O)[nH]c(SCC(=O)Nc2ccc(F)c(Cl)c2)n1	Dicer inh 3.1
COc1ccc(C(=O)c2oc3ccc(OC)cc3c2N)cc1	Dicer inh 4.2
CC1(C)CC(=O)c2cnc3[nH]n(-c4ccccc4)c(=O)c3c2C1	none
N#Cc1c(F)ccc(NC(=O)Nc2ccc(Cl)cc2)c1F	none
O=C(CSc1nnc2c(n1)-c1cccc3cccc-2c13)Nc1ccc(Cl)cn1	none
CC(C)N(CCC#N)C(=O)Nc1ccc2c(c1)CCO2	none
C/C(=N\Nc1c(Cl)cc(Cl)cc1Cl)c1oc(C)nc1C	Dicer inh 3.2
CC1CCc2c(sc3nnn(CC(=O)N4CCCCC4)c(=O)c23)C1 (stereo unspecified)	none
CCOC(=O)c1cnn(-c2ccccc2)c1NC(=O)CN1CCOCC1	none
CSc1sc(C(N)=O)c2c1-c1oncc1CC2	none
COc1ccc(N2C(=O)CC(N3CCN(C)CC3)C2=O)cc1 (stereo unspecified)	none
Clc1cccc(Nc2nc(-c3ccncc3)nc3ccccc23)c1	none
Cc1cc(C)n2ncc(-c3ccc(Cl)cc3)c2n1	Dicer inh 3.9
COc1ccc(C2/C(=C(\O)c3ccc(F)cc3)C(=O)C(=O)N2Cc2cccnc2)cc1OC (stereo unspecified)	none
CCOc1cc(C2C(C(=O)OC)=C(C)NC3=C2C(=O)CC(c2ccccc2)C3)cc(Cl)c1O (stereo unspecified)	Dicer inh 3.72
O=C1CC(C(=O)Nc2cccc(F)c2)n2c(nc3ccccc32)N1 (stereo unspecified)	none
COc1ccc(Cl)cc1N1CC(O)=C(c2nc3ccccc3s2)C1=N	none
CCOc1ccccc1NC(=O)Nc1ccc(OC)nc1	Dicer inh 3.8
CN(C)C=N/C(=N\OCc1c(F)cccc1Cl)c1ccc(Cl)cc1	none
O=C(O)CSc1nc2ccccc2n1Cc1ccccc1	none
CN1C(=O)CC(c2ccsc2)Sc2ccccc21 (stereo unspecified)	none
O=C(O)c1cc2ccc3ccccc3c2s1	Dicer inh 4.1
Cn1c(=S)[nH]c2cc(C(F)(F)F)ccc21	none
O=C(Oc1ccc(Cl)c2cccnc12)c1cccnc1	Dicer inh 3.5
O=C(O)CC(CC(=O)O)c1ccc(Cl)cc1Cl	none
O=C(O)CSc1nnc2c3ccccc3n(CCc3ccccc3)c2n1	none
CC(=O)Oc1ccc(N2C(=O)c3cccnc3C2=O)cc1	Dicer inh 3.06
COC(=O)C(C)N(C#N)c1nc(C)cc(C)n1 (stereo unspecified)	Dicer inh 6
CN(C)c1nc(N2CCOCC2)nc(N(c2ccccc2)c2ccccc2)n1	none
Cc1ccc(S(=O)(=O)N2CN3CN(C2)CN(S(=O)(=O)c2ccc(C)cc2)C3)cc1	none
CCOc1ccc(S(=O)(=O)Nc2cc(C)ccn2)c(C)c1C	none
CC(=O)N1N=C(c2ccc(C)cc2)OC1c1cccnc1 (stereo unspecified)	none
O=C1C2C3C=CC(C3)C2C(=O)N1c1cccc(N2C(=O)C3C4C=CC(C4)C3C2=O)n1 (stereo unspecified)	none
CCOC(=O)c1cc(C#N)c(Oc2cc(Cl)cc(Cl)c2)nc1C(F)(F)F	none
O=[N+]([O-])c1c(Nc2ccc(Cl)cc2)ncnc1Nc1ccc(Cl)cc1	Dicer inh 3.47
O=C1OC(/C=C/c2ccccc2)=NC/1=C/c1ccc(Cl)cc1	none
Cc1onc(-c2ccccc2Cl)c1C(=O)N1CCOC(c2ccccc2)C1C (stereo unspecified)	none
CC1=CC(C)=N/C1=C/c1c(O)[nH]c(=O)[nH]c1=O	none
N#Cc1c(=O)c2ccccc2n2ccccc12	none
S=C(N/N=C/c1ccccc1)Nc1ccccc1	none
CCOC(=O)C1=C(C)Nc2nnnn2C1c1cc(Br)ccc1OCC (stereo unspecified)	none
O=C(C1CCCCC1)N(Cc1ccc(Br)cc1)c1ccc(F)cc1	none
CC1=NN(c2ccccc2)C(=O)/C1=C\c1ccc(Cl)cc1	none
O=C1CC(NC2CCN(c3ccc(C(F)(F)F)cn3)CC2)C(=O)N1c1ccc(F)cc1 (stereo unspecified)	none
Cc1cc(NC(=O)CC2NCCN(Cc3ccccc3)C2=O)no1 (stereo unspecified)	none
Cc1c(NC(=O)CC2SC(=O)NC2=O)c(=O)n(-c2ccccc2)n1C (stereo unspecified)	none
CCOCCOC(=O)C1=C(C)NC2=C(C(=O)CC(c3ccccc3)C2)C1c1ccccc1OCC (stereo unspecified)	none
Cn1ccnc1S(=O)(=O)/C(C#N)=C/c1ccccc1Cl	none
Cc1ccc(-c2nnc(CSc3n[nH]c(=O)n3-c3ccccc3C(F)(F)F)o2)cc1	none
CSc1sc(-c2nc(C)cs2)c(C)c1-c1ccnc(SCc2ccc(Cl)cc2)n1	none
Cn1c(=O)[nH]c(=O)c2c1nc(Br)n2CC(O)COc1ccc2ccccc2c1 (stereo unspecified)	none
CCn1c(/C=C/c2cccc(Br)c2)nc2ccccc2c1=O	none
C=CCOC(=O)c1sc(N2C(=O)c3oc4ccccc4c(=O)c3C2c2cccc(Cl)c2)nc1C (stereo unspecified)	none
CSc1n[nH]c(C23CC4CC(CC(C4)C2)C3)n1	none
Cc1cc(NC(=O)CCC(=O)O)no1	none
Cc1cc(N2CCN(C(=O)c3ccco3)CC2)c2nncn2n1	none
Cc1ccc([N+](=O)[O-])c(NC(=O)c2ccc(Cl)cc2)c1C	none
COc1ccc(C(=O)c2coc3ccc(O)cc23)cc1	Dicer inh 5.4
